Screening data from PubChem.
The list is not random: actives were taken first. Their share in the collection is about 6.8%.
SW480 rerep = A quantitative high throughput screen for small molecules that induce DNA re-replication in SW480 colon adenocarcinoma cells; 340,000 tested, 1.8% active; SW480 DNA re-replication, Hoechst DNA content imaging, 48 h; AID 624297, 2012; Potency, µM (titrated, usually from 46.1 µM), without a hit: at the top dose re-replication activation, hits mostly activators; further: % of control where 0% means no effect; nearly all actives have a fitted effect of over 55% in size
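Hoechst fluorescence of nuclei (405 nm excitation, 500-530 nm emission) measured by plate-scanning imager after 48 hr compound exposure at 37 C; re-replication scored as increased number of nuclei with elevated intensity.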
TSG101-PTAP inh = qHTS Assay for Iinhibitors of HIV-1 Budding by Blocking the Interaction of PTAP/TSG101 | Tumor susceptibility gene 101 protein (Homo sapiens), Q99816 | Fluorescence polarization, FITC-PTAP peptide / Tsg101 binding | Potency, µM (top dose mostly 115 µM), for inactives: at the top dose activity change, negative = inhibition, hits mostly inhibitors | 340,000 tested, under 10 active | AID 493005, 2010; active means well fitted inhibition curve with a large enough effect in the main read-out, with a control signal flat, not every such curve was filed as active; inconclusive means small, poorly fitted or top-dose-only effect, or effect the other way, or a change in a side signal; inactive means no such curve, though single readings can be large or run the other way; further: % of control where 0% means no effect
Target sequence (Q99816 whole entry, looked up): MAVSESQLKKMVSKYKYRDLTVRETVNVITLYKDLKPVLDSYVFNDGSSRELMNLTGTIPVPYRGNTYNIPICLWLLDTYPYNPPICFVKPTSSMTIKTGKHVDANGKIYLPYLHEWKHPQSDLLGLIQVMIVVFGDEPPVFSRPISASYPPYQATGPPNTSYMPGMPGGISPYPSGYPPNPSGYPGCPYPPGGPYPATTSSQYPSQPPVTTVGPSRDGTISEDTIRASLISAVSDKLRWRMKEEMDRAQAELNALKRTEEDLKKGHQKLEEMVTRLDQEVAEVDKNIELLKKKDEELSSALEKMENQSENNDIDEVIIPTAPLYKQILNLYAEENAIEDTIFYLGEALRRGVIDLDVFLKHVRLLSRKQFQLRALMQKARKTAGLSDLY
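Compounds were pin-transferred onto Tsg101 binding domain (10 uM final) in HEPES pH 7.5 buffer, then FITC-PTAP peptide was added at 50 nM final. After 20 min at RT, polarization reported peptide displacement across a qHTS concentration series.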
MCF10A rerep = A quantitative high throughput screen for small molecules that induce DNA re-replication in MCF 10a normal breast cells | Potency, µM (top dose mostly 46.1 µM), for the others: at the highest dose activity, positive = re-replication, hits mostly activators | 350,000 tested, 2.9% active | MCF 10A DNA re-replication, Hoechst nuclear intensity, 48 h; further: % of control where 0% means no effect; nearly all actives have a fitted effect of over 50% in size
KB-V1 MDR tox = qHTS assay for MDR1-selective chemotherapeutics: Primary screen using the drug-selected MDR subline cells KB-V1; KB-V1 MDR cells viability, CellTiter-Glo, 72 h; 400,000 tested, 3.4% active; Potency, µM (series often up to 46.1 µM), usual class: cytotoxic; further: on the % scale 0 is the no-effect control and ±100 the full control effect; nearly all actives have a fitted effect of over 60% in size
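Compound-treated KB-V1 multidrug-resistant cells, 72 h, 37 degrees C; viability by CellTiter-Glo. Fitted qHTS curves give the values.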
KB-3-1 tox = qHTS assay for MDR1-selective chemotherapeutics: Primary screen using the parental adenocarcinoma cell KB-3-1; KB-3-1 viability, CellTiter-Glo ATP luminescence, 72 h; Potency, µM (top dose mostly 46.1 µM), hits mostly cytotoxic; 400,000 tested, 1.4% active; further: on the % scale 0 is the no-effect control and ±100 the full control effect; nearly all actives have a fitted effect of over 60% in size
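72 h, 37 °C compound treatment of KB-3-1 parental cells; CellTiter-Glo added, 10 min, luminescence read. Data corrected against DMSO-only plates and normalized before curve fitting.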
PINK1 modulator = A Quantitative High throughput Screen to Identify Chemical Modulators of PINK1 Expression; AID 624263, 2012; 410,000 tested, 0.2% active; Potency, µM (top dose mostly 76.6 µM), without a hit: top-dose activation (PINK1 increase), actives largely listed as activators; PINK1 immunofluorescence, high-content cytometry, 24 h; active means well fitted activation curve with a large enough effect; inconclusive means small, poorly fitted or top-dose-only effect; cell line not stated here; further: % of control where 0% means no effect; nearly all actives have a fitted effect of over 65% in size
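PINK1 protein level read as immunofluorescence by microplate cytometer in a fixed, stained stable cell line after 24 h exposure to five compound concentrations, with CCCP as control.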
* marks the source's active call; other numbers are inactive results; i = inactive; ? = inconclusive; . = not tested or not shown; ! = a repeat was not active; [ ] = another dose, or the depositor's remark. Unless noted, the call rests on the fitted dose curve; in most records, active means well fitted curve in the direction sought with a large enough effect; inconclusive means small, poorly fitted or top-dose-only effect, or another doubt; inactive means no such curve, though single readings can be large; an effect the other way counts as inactive or inconclusive. Potency means the concentration at half of the fitted maximal effect.

SMILES | SW480 rerep | TSG101-PTAP inh | MCF10A rerep | KB-V1 MDR tox | KB-3-1 tox | PINK1 modulator
CC1(C)Cc2c(sc(NC(=O)c3ccc(C(=O)c4ccccc4)cc3)c2C(N)=O)C(C)(C)N1 | 21µM* | -1% | 23µM* | ? | ? | 4%
COc1ccc(NC(=O)CC2C(=O)N(c3ccc(Cl)cc3)C(=S)N2CCc2ccncc2)cc1 (stereo unspecified) | ? | 0% | 73% | ? | ? | 14%[38.3 µM]
Cc1ccc(NC(=S)N/N=C2/CCCCc3ccccc32)cc1 | -14% | -7% | ? | i | i | 3%
Cc1cc(C(=O)Nn2c(C3CCCCC3)nc3ccccc3c2=O)ccc1[N+](=O)[O-] | -3% | -8% | ? | i | i | 16µM*
Cc1cccc(NC(=S)N/N=C2/CCCCc3ccccc32)c1 | 5% | -5% | ? | 16µM* | ? | 0%
CC(=O)Nc1c(-c2ccc(Cl)cc2)c(=O)c2ccccc2n1C | -3% | 4% | -18% | i | i | 4%
COc1ccccc1N1CCN(C(=O)c2cc(N3C(=O)C4C5CCC(C5)C4C3=O)ccc2Cl)CC1 (stereo unspecified) | -2% | -1% | 10% | 4.1µM* | i | 7%
O=S(=O)(Nc1ccc(Cl)nn1)c1ccccc1 | ? | -3% | 13µM* | i | i | 4%
O=Cc1cccnc1SCc1ccccc1 | 2.6µM* | 0% | 20% | 15µM* | ? | 5%
COc1cc(/C=C2/SC(=O)NC2=O)ccc1Oc1ccc([N+](=O)[O-])cc1[N+](=O)[O-] | 13µM* | 3% | ? | i | i | 1%
C=CCn1c(SCN2C(=O)c3ccccc3C2=O)nc2ccc(Cl)cc2c1=O | -8% | -2% | 4% | 16µM* | ? | 9%
COc1ccc(-n2nc(C(=O)O)c(=O)n(C)c2=O)cc1 | . | . | . | i | i | 3%
COCCn1c(=NC(=O)CSCC(=O)NC2CCCCC2)sc2cc(OC)ccc21 | 5% | -1% | 14% | 2.9µM* | ? | 6%
COCCn1c(-c2ccc(SC)cc2)nc2c1c(=O)[nH]c(=O)n2CC(C)C | -6% | 0% | 13% | ? | i | 2%
Oc1cccnc1SCc1ccccc1 | -2% | 1% | -2% | i | i | 3%
Cc1cnc(NC(=O)C2CC(=O)N(c3cccc(Cl)c3)C2)s1 (stereo unspecified) | ? | -3% | ? | 21µM* | ? | 0%
Oc1c(Cl)cc(Cl)cc1CNc1ccc(Br)cn1 | 2% | -4% | 11µM* | i | i | ?
Cc1ccc(S(=O)(=O)c2cnc(SCC(=O)Nc3cccc(Cl)c3)nc2N)cc1C | . | . | . | i | i | 0%
O=c1c2cnn(-c3ccccc3)c2nc(-c2cccs2)n1-c1ccc(Cl)cc1 | -6% | -3% | ? | i | i | -1%
O=[N+]([O-])c1cc(Br)c(O)c(/C=N/Nc2nnnn2-c2cccc3ccccc23)c1 | 14% | -6% | 4.1µM* | ? | i | -4%[38.3 µM]
Cn1cc(/C=C2/SC(=O)N(c3ccccc3)C2=O)c2ccccc21 | 11% | -1% | 5% | i | i | 7%
CC1CCCN(C(=O)CCCn2c(=S)[nH]c3ccccc3c2=O)C1 (stereo unspecified) | -7% | -4% | ? | 8.2µM* | i | -1%[38.3 µM]
CC1=C(C(=O)Nc2ccc(C)cc2C)C(c2cccn2C)n2ncnc2N1 (stereo unspecified) | . | . | . | ? | i | 4%
CC(C)COc1ccc(C(=O)N2CCN(CCc3ccccn3)CC2)cc1 | . | . | . | i | i | 2%
O[C@@H]1CO[C@H]2[C@@H]1OC[C@@H]2O | -6% | . | -3% | . | . | .
SMILES | SW480 rerep | TSG101-PTAP inh | MCF10A rerep | KB-V1 MDR tox | KB-3-1 tox | PINK1 modulator
COc1ccc(CN(C)C(=O)C23CC4CC(CC(C4)C2)C3)c(OC)c1 | ? | 0% | 13µM* | ? | ? | 1%
Cc1ccc(Cn2cccc2/C=C2/C(=N)N3C=CSC3=NC2=O)cc1 | 8% | -1% | 14% | i | i | 12%
CCOC(=O)c1ccccc1NS(=O)(=O)c1ccc(C)cc1 | ? | -12% | ? | ? | 26µM* | 1%
CN(C)CCCN(Cc1cc2cc3c(cc2[nH]c1=O)OCO3)C(=S)Nc1ccccc1 | -3% | -5% | 3% | i | ? | 3%
CC(=O)Nc1cccc(-c2ccnc3c2CC(C)(C(=O)Nc2ccc(Cl)cc2)O3)c1 (stereo unspecified) | . | . | . | ? | 2.3µM* | 1%
CC(C)N1CCN(c2cccc(Nc3nn4c(=O)c5ccccc5nc4s3)c2)CC1 | . | . | . | i | i | .
Cc1ccc2c(/C=C/c3c[nH]c4ccccc34)ccnc2c1C | . | . | . | 7.3µM* | 16µM* | .
Cc1c(Cl)c(=O)oc2cc(OC(C)C)ccc12 | -2% | -2% | 0% | 21µM* | i | 2%
NS(=O)(=O)c1ccc(NC(=O)/C=C/c2ccc3c(c2)OCO3)cc1 | 6.5µM* | -4% | 18µM* | i | 2.3µM* | 12%
CCN(Cc1nc2cc(Cl)ccc2c(=O)[nH]1)C(=O)c1cc(C2CC2)nn1-c1ccccc1 | -2% | 0% | 16µM* | i | i | 16%
CCCCNC(=S)NNC(=O)c1ccncc1 | -16% | 0% | -20% | i | i | 3%
O=C(c1ccc(S(=O)(=O)Cc2ccccc2F)c([N+](=O)[O-])c1)N1CCCCCC1 | 23% | -1% | -5% | ? | i | 4%
C/C(=N\NC(=O)c1ccccc1O)C1CC1 | 16µM* | -2% | 2% | i | i | 0%
O=C1c2ccccc2NC(c2ccc(-c3ccccc3F)o2)N1O (stereo unspecified) | -40%[9.22 µM] | -6% | -5% | i | ? | ?
